Mtb betalactam: beta-lactam sensitization of Mtb H37Rv, H37Rv. M. tuberculosis H37Rv growth with meropenem, percent inhibition. AID 434955, 2010. 330,000 compounds, 0.27% hits. inhibition, % at 25 µM; call rule not given here;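 further: growth measured after seven days incubation then overnight dye step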
UGM FP inh: M. tuberculosis UGM enzyme inhibitors, primary screen, biochemical, fluorescence polarization, single point; purified UGM, fluorescence polarization probe displacement; inhibition, % at 10 µM; 320,000 compounds, 0.06% hits; AID 504406, 2011; in the data active means inhibition above about 10%, passing the limit was not always enough
Target sequence (P9WIQ1 whole entry, looked up): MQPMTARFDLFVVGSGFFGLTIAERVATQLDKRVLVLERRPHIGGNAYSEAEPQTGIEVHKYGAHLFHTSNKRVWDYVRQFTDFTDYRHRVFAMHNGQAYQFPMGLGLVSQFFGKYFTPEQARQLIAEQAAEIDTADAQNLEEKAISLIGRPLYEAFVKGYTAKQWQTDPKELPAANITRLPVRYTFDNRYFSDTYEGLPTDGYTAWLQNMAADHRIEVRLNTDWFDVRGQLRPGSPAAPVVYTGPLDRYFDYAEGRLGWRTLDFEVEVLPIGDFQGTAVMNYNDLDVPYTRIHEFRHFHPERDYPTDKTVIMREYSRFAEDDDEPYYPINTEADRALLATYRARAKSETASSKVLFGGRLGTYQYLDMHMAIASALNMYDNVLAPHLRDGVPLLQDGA
RecA splice inh: Mtb RecA intein splicing inhibitors, primary screen, biochemical, fluorescence, HTS; cell-free RecA intein splicing; AID 2221, 2009; inhibition, % (concentration not given with the values); Protein RecA (Mycobacterium tuberculosis (strain ATCC 25618 / H37Rv)), P9WHJ3; 290,000 compounds, 0.75% hits; in the data active means inhibition above about 30%
Rv3671c protease: Rv3671c serine protease inhibitors, primary screen, biochemical, fluorescence polarization, M. tuberculosis H37Rv | P9WHR9 | inhibition, % at 5.96 µM | 320,000 compounds, 0.048% hits | AID 2606, 2010; in the data active means inhibition above about 38%;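 further: extracellular domain of Rv3671c used as enzyme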
FBA Mtb inh: Mtb FBA enzyme inhibitors, primary screen, biochemical, fluorescence, strain H37Rv; Fructose-bisphosphate aldolase (Mycobacterium tuberculosis (strain ATCC 25618 / H37Rv)), …; purified M. tuberculosis FBA, fluorescence read-out; inhibition, % at 1 µM; AID 588726, 2011; 360,000 compounds, 2.3% hits
Target sequence (P9WQA3 whole entry, looked up): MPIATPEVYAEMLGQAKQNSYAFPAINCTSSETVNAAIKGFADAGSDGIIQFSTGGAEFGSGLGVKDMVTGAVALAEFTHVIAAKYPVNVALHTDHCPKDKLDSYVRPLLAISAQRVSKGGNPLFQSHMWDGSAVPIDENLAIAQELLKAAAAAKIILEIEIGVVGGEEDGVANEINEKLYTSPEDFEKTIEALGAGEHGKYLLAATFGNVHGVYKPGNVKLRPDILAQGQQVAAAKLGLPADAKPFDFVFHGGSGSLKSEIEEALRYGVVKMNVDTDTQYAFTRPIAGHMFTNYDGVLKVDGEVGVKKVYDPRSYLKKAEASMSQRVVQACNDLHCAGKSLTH
GDH-TPI counter-1: GDH-TPI coupling enzyme inhibitors, primary screen, artefact control for M. tuberculosis FBA inhibitor project, biochemical, absorbance, full deck | 360,000 compounds, 1.2% hits | AID 588335, 2011 | GDH-TPI coupled enzyme counterscreen, NADH absorbance | inhibition, % at 4.8 µM; in the data active means inhibition above about 30%
Mtb FBA inh conf: M. tuberculosis aldolase blockers, biochemical, fluorescence, strain H37Rv, confirmation; 5,600 compounds, 78% hits; shares compounds with FBA Mtb inh; purified M. tuberculosis FBA, fluorescence read-out; inhibition, % at 1 µM
GDH-TPI counter-2: GDH-TPI coupling enzyme inhibitors, artefact control for M. tuberculosis FBA inhibitor project, biochemical, fluorescence, high throughput. shares compounds with FBA Mtb inh. 5,600 compounds, 81% hits. GDH-TPI coupled enzyme counterscreen. inhibition, % at 1 µM. AID 652141, 2013; in the data active means inhibition above about 10%
Each line names hits and unclear results; the compound was inactive in the other large screens (follow-up assays come after a bar, where shown). Compounds with a hit are over-represented: about 4% of the library has one in this group of screens. Unless noted, no stated cut-off is given here; in the data, active means inhibition above about 27%; inactive means the rest.

O=C1NC(=O)c2cc(NC(=O)C3CCCCC3)ccc21	FBA Mtb inh 43.9 | Mtb FBA inh conf 132.3 | GDH-TPI counter-2 88.5
CCOC(=O)Cn1cc(C(=O)c2ccco2)c2ccccc21	none
CCCCN(CC)CCNC(=O)c1cc2c(=O)[nH]c3ccccc3c2s1	FBA Mtb inh 39.0 | Mtb FBA inh conf active | GDH-TPI counter-2 active
Fc1cccc(-c2cncc(N3CCN(CCN4CCCC4)CC3)n2)c1	none (no result: Mtb betalactam, UGM FP inh, RecA splice inh, Rv3671c protease)
COc1ccccc1-c1cc(C(F)(F)F)nc(S(=O)(=O)CCCC(=O)NC(C)C)n1	none
COc1ccc(C2CC(c3ccc(Br)cc3)Nc3nc(N)nn32)cc1 (stereo unspecified)	none (no result: RecA splice inh)
CCCc1cc(=O)oc2cc(C)cc(OCC(=O)NCCCn3ccnc3)c12	FBA Mtb inh 57.1 | Mtb FBA inh conf 87.9 | GDH-TPI counter-2 65.0
O=C(CN(Cc1ccc(F)cc1)C(=O)CCC(=O)Nc1nccs1)NCc1ccccc1	none
O=C(Nc1ccc(S(=O)(=O)Nc2nccs2)cc1)c1nn(-c2ccc(F)cc2)ccc1=O	none
CCOC(=O)c1ccc2nc(C)c3c(c2c1)OC(C)C3 (stereo unspecified)	FBA Mtb inh 37.7 | Mtb FBA inh conf 175.3 | GDH-TPI counter-2 130.3
CC(C)Oc1ccc(CN2CCC2(C)C(=O)Nc2ccc(Cl)c(Cl)c2)cc1 (stereo unspecified)	none (no result: Mtb betalactam, UGM FP inh, RecA splice inh, Rv3671c protease)
COc1cc(C(C)=O)ccc1OCC(=O)Nc1cc(C)on1	none (no result: RecA splice inh)
S=c1[nH]nc(-c2cccs2)n1Cc1ccccc1	FBA Mtb inh 28 | Mtb FBA inh conf 86 | GDH-TPI counter-2 59
COC(=O)c1ccc(/C=C2\CCn3c2nc2cc(C(=O)O)ccc2c3=O)cc1	none
COc1ccc2c(CN3CCCCC3)cc(=O)oc2c1	FBA Mtb inh 44 (no result: Mtb betalactam, UGM FP inh, RecA splice inh, Rv3671c protease, GDH-TPI counter-1) | Mtb FBA inh conf inactive | GDH-TPI counter-2 inactive
CCOC(CNC(=O)C(=O)Nc1cc2c3c(c1)CCC(=O)N3CCC2)OCC	none
CCCCNc1ccccc1C(=O)OCC(=O)Nc1ccc(S(N)(=O)=O)cc1	FBA Mtb inh 48.1 | Mtb FBA inh conf 33.7 | GDH-TPI counter-2 22.7
CC(=O)NCCn1c(SCc2ccc(C)cc2C)nc2ccccc2c1=O	none
C[C@H](CO)N1C[C@H](C)[C@@H](CN(C)S(=O)(=O)c2ccccc2C#N)OCc2cn(nn2)CCCC1=O	none (no result: Mtb betalactam, UGM FP inh, RecA splice inh, Rv3671c protease)
O=C(Nc1ccccc1C(=O)N1CCCCC1)c1ccccc1C(F)(F)F	none
Cc1ccc(-c2cn3c(n2)CCCC3)cc1	FBA Mtb inh 38 | Mtb FBA inh conf active | GDH-TPI counter-2 159
CCOc1cc(/C=N/NC(=O)c2cc(-c3cccnc3)nc3ccccc23)ccc1O	FBA Mtb inh 108, GDH-TPI counter-1 51 | Mtb FBA inh conf inactive | GDH-TPI counter-2 inactive
CCOc1ccc(/C=N/N2C(=O)C(CC(=O)Nc3ccc(F)cc3F)SC2=NC)cc1OC (stereo unspecified)	none
C[C@H](CO)N1C[C@H](C)[C@@H](CN(C)C(=O)Nc2ccccc2F)OCc2cnnn2CCCC1=O	none (no result: Mtb betalactam, UGM FP inh, RecA splice inh, Rv3671c protease)
O=C(Nc1cccc(C(=O)O)c1)/C(=C\c1ccc2c(c1)OCO2)NC(=O)c1ccccc1	none
O=C(Nc1cnccn1)c1ccc(F)cc1Cl	none
Cc1ccc2[nH]c3c(=O)n(N)c(C)nc3c2c1	FBA Mtb inh 40.9 | Mtb FBA inh conf 39.4 | GDH-TPI counter-2 26.9
CCOC(=O)C1CCN(S(=O)(=O)c2ccc3c4c(cccc24)C(=O)N3)CC1	FBA Mtb inh 40.9 | Mtb FBA inh conf active | GDH-TPI counter-2 active
Nc1c(C(=O)NC2CCCC2)c2nc3ccccc3nc2n1CC1CCCO1 (stereo unspecified)	FBA Mtb inh 47.3 | Mtb FBA inh conf active | GDH-TPI counter-2 active
Cc1[nH]c2c(C)cccc2c1CC(=O)O	none
COc1ccc2[nH]c3c(=O)n(N)c(C)nc3c2c1	FBA Mtb inh 106.0 | Mtb FBA inh conf 157.2 | GDH-TPI counter-2 136.9
Cc1cc(OCC(=O)NCCCn2ccnc2)c2c(C)cc(=O)oc2c1	FBA Mtb inh 77.6 | Mtb FBA inh conf 108.1 | GDH-TPI counter-2 73.6
COc1cccc(S(=O)(=O)N(C)C[C@H]2OCc3cnnn3CCCC(=O)N([C@H](C)CO)C[C@H]2C)c1	none (no result: Mtb betalactam, UGM FP inh, RecA splice inh, Rv3671c protease)
COCCn1nc2cc(C(=O)NCc3cc(C(F)(F)F)cc(C(F)(F)F)c3)ccc2c1OC	FBA Mtb inh 47.1 | Mtb FBA inh conf 56.9 | GDH-TPI counter-2 41.5
O=S(=O)(Nc1cccc(-c2cn3cccnc3n2)c1)c1ccc(Cl)cc1	FBA Mtb inh 56.4 | Mtb FBA inh conf inactive | GDH-TPI counter-2 inactive
CCN(CC)c1ccc(C(=O)OCc2cc(=O)oc3cc(O)ccc23)cc1	FBA Mtb inh 72.2, GDH-TPI counter-1 32.5 | Mtb FBA inh conf inactive | GDH-TPI counter-2 inactive
CC(C)(C)c1ccc(C(=O)NCCC(=O)Nc2ccc3c(c2)OCCO3)cc1	none (no result: Mtb betalactam, UGM FP inh, RecA splice inh, Rv3671c protease)
Cc1cc(C)c2c(N)c(C(=O)Nc3ncc(C)s3)sc2n1	FBA Mtb inh 43 (no result: RecA splice inh) | Mtb FBA inh conf 121 | GDH-TPI counter-2 119
CCN1C(=O)[C@H]2[C@@H](c3ccc(OC)cc3)N[C@]3(CCCN(Cc4ccc(OC)cc4)C3=O)[C@H]2C1=O	none (no result: Mtb betalactam, UGM FP inh, RecA splice inh, Rv3671c protease)
CN(C)c1nnc(-c2ccc(Cl)cc2)o1	FBA Mtb inh 66.4 | Mtb FBA inh conf active | GDH-TPI counter-2 active
Cn1nnc2c(NCc3ccco3)nccc21	FBA Mtb inh 63.5 | Mtb FBA inh conf 52.8 | GDH-TPI counter-2 43.0
Cc1ccc(OCC(=O)OCC(=O)NC2CCS(=O)(=O)C2)cc1C (stereo unspecified)	none (no result: Mtb betalactam, UGM FP inh, RecA splice inh, Rv3671c protease)
COc1ccc2oc(=O)c(C(=O)NCc3cccnc3)cc2c1	FBA Mtb inh 43.7 | Mtb FBA inh conf inactive | GDH-TPI counter-2 inactive
CC(C)CC1C(=O)N(Cc2cn(CC3CCCCC3)nn2)CCS(=O)(=O)N1Cc1ccc(-c2cccc(CO)c2)cc1 (stereo unspecified)	none (no result: Mtb betalactam, UGM FP inh, RecA splice inh, Rv3671c protease)
CCCCn1nc2cc(C(=O)NC3CCc4ccccc43)ccc2c1OCC (stereo unspecified)	FBA Mtb inh 53 | Mtb FBA inh conf active | GDH-TPI counter-2 active
CN(C)c1ccc(C=NNC(=S)Nc2ccc(F)cc2)cc1	FBA Mtb inh 32, GDH-TPI counter-1 41 (no result: Mtb betalactam, UGM FP inh, RecA splice inh, Rv3671c protease) | Mtb FBA inh conf inactive | GDH-TPI counter-2 inactive
COc1cc2cc(C(c3nnnn3Cc3ccc(F)cc3)N3CCCCCC3)c(=O)[nH]c2cc1OC (stereo unspecified)	FBA Mtb inh 49.0 | Mtb FBA inh conf inactive | GDH-TPI counter-2 inactive
C[C@H](NCc1c[nH]c2ccccc12)c1ccccc1	none
COc1cccc(/C=N/n2c(N)c(S(=O)(=O)c3cccs3)c3nc4ccccc4nc32)c1OC	none
CCOc1ccc2oc(C(=O)NCC(C)(C)CN(C)C)c(C)c2c1	FBA Mtb inh 44.4 | Mtb FBA inh conf 116.2 | GDH-TPI counter-2 85.6

Screens as filed in PubChem BioAssay.
